Results reported in PubChem BioAssay (NCI).
The panel holds about 83,000 compounds, 20% with a hit somewhere; the sample as a whole holds those more often.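 Cells were grown in 96-well plates and exposed to the test compound at a single concentration for 48 hours; results are reported as percent growth, with values below 10 considered active.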 A number with no mark means an inactive call. The source made the active and inactive calls.

What was measured:
Assay in all cases: NCI-60 one-dose screen, 48 h (100 = growth as untreated, 0 = no growth, -100 = all killed)
Settings in all cases: 10 µM
[1] = system: EKVX NSCLC
[2] = system: SN12C renal
[3] = system: UO-31 renal
[4] = system: TK-10 renal
[5] = system: ACHN renal
[6] = system: CAKI-1 renal
[7] = system: A498 renal
[8] = system: CCRF-CEM leukemia
[9] = system: MOLT-4 leukemia

Compound	growth [1]	growth [2]	growth [3]	growth [4]	growth [5]	growth [6]	growth [7]	growth [8]	growth [9]
COc1ccc(CCN2CCC(Nc3nc4ccccc4n3Cc3ccc(F)cc3)CC2)cc1	45.1%	34.1%	-19.8% (active)	-6.61% (active)	12.5%	-1.28% (active)	-9.07% (active)	-13.6% (active)	-40.7% (active)
O[C@@H]1CO[C@H]2[C@@H]1OC[C@@H]2O	87.6%	103%		117%	98.9%	79.2%		101%	116%
Nc1nc(Cn2c(-c3nonc3N)nc3ccccc32)nc(N2CCCCC2)n1		98.2%		109%	95.3%	85.8%	88.6%	85.7%	83.2%
CNC(=O)c1c(I)c(NC(C)=O)c(I)c(C(=O)O)c1I	126%	95.6%	88.6%	114%	102%	115%	99.3%	104%	110%
O=C(CCCCCCC(=O)Nc1ccccc1)NO	28.8%	11.7%	-2.53% (active)		4.68% (active)	-28.3% (active)	-44.9% (active)		-5.35% (active)
COc1cc(-c2ccc[nH]2)[nH]c1/C=C1\N=C(C)C(C(=O)NC(C)C)=C1C	35.4%	38.3%	-35% (active)	17.7%	12.6%	20%	67.7%		-14.2% (active)
C#C[C@]1(O)CCC2C3CCc4cc(OC5CCCC5)ccc4C3CC[C@@]21C (some centres not stated)	86.3%	70.9%	72.5%	86.9%	73.3%	42%	85.1%	85.4%	59.8%
CC(C)Cc1ccc([C@H](C)C(=O)O)cc1	104%	103%	86.5%	100%	108%	93.7%	99.1%	102%	90.5%
CSc1ccc(-c2cc(-c3ccc(NC(=O)CCCN4CCCC4)cc3)nc(-c3ccc(NC(=O)CCCN4CCCC4)cc3)c2)cc1		77.8%	84.9%	73.8%	86.1%	83.6%	74.2%		
O=C1/C(=C/c2cccc(F)c2)Cc2ccccc21		98.6%	92.8%	94.2%	102%	82.9%			112%
O=C(CNc1nnc(-c2cccnc2SCc2ccccc2)s1)Nc1nc(Cl)cc(Cl)n1	112%	103%	77.4%	125%	119%	102%	121%	102%	95.4%
Cc1cc(CC(C)CC(C)(C)C)n(O)c(=O)c1 (configuration not stated) (tested in a mixture with another compound)	24.2%	13.2%	0% (active)	75%	9.73% (active)	34.3%	62.4%	11.4%	-6.44% (active)
COc1ccc(C2CC(c3cccs3)=NN2c2ccc(S(N)(=O)=O)cc2)cc1 (configuration not stated)		91.3%		108%	90.2%	88.9%	78.5%	76.3%	71.3%
CC(C)(C)c1ccc(S(=O)(=O)N[C@H]2CC[C@H]3[C@@H]4CCc5cc(O)ccc5[C@H]4CC[C@]23C)cc1		28.4%	25.1%	67.5%	35.2%	38.9%	33.6%		
CCCCc1oc2ccccc2c1C(=O)c1cc(I)c(OCCN(CC)CC)c(I)c1	3.63% (active)	5.13% (active)	-37% (active)		20%	-21% (active)	-47.3% (active)	-32.2% (active)	-54.3% (active)
N=C1S/C(=C/c2ccc(-c3ccc4c(c3)C(=O)NC4=O)o2)C(=O)N1c1ccc(Br)cc1		56.3%	-13.3% (active)	42.6%	52%	33.7%	39.5%		52.2%
COc1cc(N)c2ncccc2c1SC	86%	105%			104%	99.2%	71.8%	98.5%	101%
CCCc1nc(C(C)(C)O)c(C(=O)O)n1Cc1ccc(-c2ccccc2-c2nn[nH]n2)cc1	106%	96.4%	84.6%		93.5%	92.6%	80.2%	95.8%	107%
CN(C)CCCN1c2ccccc2CCc2ccc(Cl)cc21	70.5%	61.5%			69.2%	51.6%	39.9%	60.5%	30.8%
Nc1nc(-c2ccc(Cl)cc2)cc(-c2cc3ccccc3oc2=O)n1	86.2%	98.5%	69%	95.7%	92.5%		99.5%	103%	93.8%

Compound	growth [1]	growth [2]	growth [3]	growth [4]	growth [5]	growth [6]	growth [7]	growth [8]	growth [9]
CN1CCN(c2cc3c(cc2F)c(=O)c(C(=O)O)cn3-c2ccc(F)cc2)CC1	108%	97.3%	68.7%	103%	95.1%	94.7%	86.8%	102%	84.2%
C[C@H]1[C@H](OC(=O)CCC(=O)O)O[C@@H]2O[C@]3(C)CC[C@H]4[C@H](C)CC[C@@H]1[C@@]24OO3	29.2%	33.3%		46.8%	27%	16.7%	80.6%	39.7%	14.8%
Cc1nc2n(c(=O)c1CCN1CCC(c3noc4cc(F)ccc34)CC1)CCC[C@@H]2O	92.8%	101%		109%	95.9%	102%	80.5%	-3.98% (active)	96.9%
CC1/C=C/C=C/C=C/C=C/C=C/C=C/C=C/C(O[C@@H]2O[C@H](C)[C@H](O)[C@@H](O)[C@@H]2N)CC(O)C(C(=O)O)C(O)CC(=O)CC(O)CC(O)CC(O)CC(=O)CCCC(=O)CC(=O)OC1C(C)CC(C)C(O)CC(=O)c1ccc(N)cc1 (some centres not stated)	-98.6% (active)	-93.4% (active)	-96.4% (active)	-96.8% (active)	-99.7% (active)		-98.4% (active)	-59.2% (active)	-72.2% (active)
C[C@]12CC[C@@H]3c4ccc(OS(=O)(=O)O)cc4CC[C@H]3[C@@H]1CC[C@@H]2NS(=O)(=O)c1ccc(-c2ccccc2)cc1		68.7%	40.8%	93.3%	47.7%	66.2%	85.1%		
OC[C@H]1OC([S-])[C@H](O)[C@@H](O)[C@@H]1O.[Au+] (some centres not stated)	106%	98.5%	99.4%	124%	105%	108%	174%	61.5%	75.9%
CO[C@H]1CC(O[C@@H]2/C(C)=C/C[C@@H]3C[C@@H](C[C@]4(C=C[C@H](C)[C@@H](C5CCCCC5)O4)O3)OC(=O)[C@@H]3C=C(C)[C@@H](O)[C@H]4OC/C(=C\C=C\[C@@H]2C)[C@]43O)O[C@@H](C)C1O[C@H]1C[C@H](OC)[C@@H](O)[C@H](C)O1 (some centres not stated)	-94.3% (active)	-79.1% (active)	-98.4% (active)	-85.5% (active)	-100% (active)	-94.6% (active)	-80.3% (active)	-44.1% (active)	-58.2% (active)
CC(C)(C)c1ccc(S(=O)(=O)N[C@H]2CC[C@H]3[C@@H]4CCc5cc(OS(=O)(=O)O)ccc5[C@H]4CC[C@]23C)cc1		27.4%	17%		33.4%	41.5%	28.1%		15.2%
COc1ccc2nc3cc(Cl)ccc3c(Nc3cc(CN4CCCC4)c(O)c(CN4CCCC4)c3)c2n1	8.66% (active)	10.7%	18.9%	21.4%	22.9%	-4.38% (active)	-17.4% (active)	2.85% (active)	-25.2% (active)
C[C@]12CC[C@@H]3c4ccc(O)cc4CC[C@H]3[C@@H]1CC[C@@H]2NS(=O)(=O)c1ccc(C(F)(F)F)cc1		42%	13.6%		26.9%	38.6%	61.3%		11.7%
CCc1cc(Cl)c(OC)c(C(=O)NCC2CCCN2CC)c1O (configuration not stated)	82.4%	92.5%	61.4%	104%	88.5%	72.2%	70.1%	96%	88%
O=C1Cc2cc(CCN3CCN(c4nsc5ccccc45)CC3)c(Cl)cc2N1	88.1%	91%	58.8%	104%	95.6%	86.6%	64.1%	9.84% (active)	81.8%
Cc1cc(C(C#N)c2ccc(Cl)cc2)c(Cl)cc1NC(=O)c1cc(I)cc(I)c1O (configuration not stated)	41.2%	31%	79.8%		79.8%	38.7%	-37% (active)	19.1%	15.3%
CCCCCC(=O)O[C@]1(C(C)=O)CCC2C3CCC4=CC(=O)CC[C@]4(C)C3CC[C@@]21C (some centres not stated)	27.1%	21.5%	18.1%	40.4%	24%	18.6%	19.4%	21%	-23.1% (active)
Clc1ccc2c(c1)C(N1CCNCC1)=Nc1ccccc1O2	64.6%	57.8%	28.3%	64.9%	46%	36.5%	25.2%	58.5%	20%
CC(C)(C)c1ccc(S(=O)(=O)N[C@H]2CC[C@H]3[C@@H]4CCc5cc(O)c([N+](=O)[O-])cc5[C@H]4CC[C@]23C)cc1		71.8%	35.2%	90.6%	30%	46.3%	75.8%		78.5%
Nc1nc(Cl)nc2c1ncn2C1O[C@H](CO)[C@@H](O)[C@@H]1F (some centres not stated)	38.1%	14.5%	0.968% (active)	64.5%	3.32% (active)	-25.9% (active)	15.6%	2.64% (active)	-4.67% (active)
C[C@]12CCC3c4ccc(O)cc4C[C@@H](CCCCCCCCCS(=O)CCCC(F)(F)C(F)(F)F)C3C1CC[C@@H]2O (some centres not stated)	64.8%	93.7%		93%	74.3%	59.2%	84.6%	73.6%	39.6%
O=C1/C=C/[C@@H](O)[C@@H]2C[C@@H](O)C[C@H]2/C=C/CCC[C@H](CCc2ccc(C(F)(F)F)cc2)O1	3.27% (active)	1.34% (active)	1.2% (active)	-40% (active)	8.15% (active)	8.3% (active)	-29.7% (active)	-11% (active)	-21.5% (active)
C=C(NC(=O)C(=C)NC(=O)c1csc(C2=NC3c4csc(n4)C4NC(=O)c5csc(n5)C(C(C)(O)C(C)O)NC(=O)C5CSC(=N5)C(=CC)NC(=O)C(C(C)O)NC(=O)c5csc(n5)C3(CC2)NC(=O)C(C)NC(=O)C(=C)NC(=O)C(C)NC(=O)C(C(C)CC)NC2C=Cc3c(C(C)O)cc(nc3C2O)C(=O)OC4C)n1)C(N)=O (configuration not stated)	72.2%	25.6%	64.7%	27.7%	23.6%	71.4%	-41.5% (active)	-10.1% (active)	-36.9% (active)
